Results published in PubChem BioAssay (NCATS).
“And” between values parts separate entries of the source, which are not always exact repeats. Equal entries are not always repeated. Inconclusive results are not listed. A number with no mark means an inactive call. The source made the active and inactive calls. Calls follow the shape of the dose curve; as a rule, active = well fitted curve in the direction sought with a large enough effect; inconclusive = small, poorly fitted or top-dose-only effect, or another doubt; inactive = no such curve, though single readings can be large; an effect the other way counts as inactive or inconclusive.

Legend:
[1] = Viability qHTS for spleen associated tyrosine kinase inhibitor (SYKi) naive MV4-11 cells (AID 1963823); also: nearly all actives have a fitted effect of over 40% in size
In short: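 qHTS, SYK inhibitor-naive MV4-11; 500 cells/well; 72 hr compound exposure, 37 C; CellTiter-Glo added, 10 min RT; luminescence read.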

[2] = Viability qHTS for spleen associated tyrosine kinase inhibitor (SYKi) drug resistant MV4-11 cells (AID 1963824); also: nearly all actives have a fitted effect of over 35% in size
In short: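 SYK inhibitor-resistant MV4-11 AML cells, 500 per well, added to predispensed compounds and incubated 72 hr at 37 C, 5% CO2. Viability measured by CellTiter-Glo luminescence after 10 min at room temperature.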

[3] = Quantitative highthroughput screen to assess conditional lethalithy of NOMO1 cells grown in RPMI1640 with dialyzed fetal bovine serum (RPMI+ds) (AID 1963877); also: nearly all actives have a fitted effect of over 30% in size;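 as to Viability: series mostly up to about 46 µM; 100% = DMSO control wells and 0% = empty wells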
In short: (§1)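 Each medium arm—HPLM with 10% dialyzed FBS, or RPMI1640 with 5 mM glucose and 10% untreated or dialyzed FBS—was screened against an 11-point, 3-fold compound titration for 48 h at 37 °C, with CellTiter-Glo luminescence as endpoint.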

[4] = Quantitative highthroughput screen to assess conditional lethalithy of NOMO1 cells grown in Human Plasma-Like Medium with dialyzed fetal bovine serum (HPLM+ds) (AID 1963878); also: nearly all actives have a fitted effect of over 35% in size;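 as to Viability: 100% = DMSO wells and 0% = empty wells on each plate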
In short: as §1

[5] = Quantitative highthroughput screen to assess conditional lethalithy of P12 Ichikawa cells grown in RPMI1640 with dialyzed fetal bovine serum (RPMI+ds) (AID 1963880); conditions: Potency: P12-Ichikawa viability; also: nearly all actives have a fitted effect of over 35% in size;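 as to Viability: 100% = DMSO wells and 0% = empty wells on each plate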
In short: as §1

[6] = Quantitative highthroughput screen to assess conditional lethalithy of P12 Ichikawa cells grown in RPMI1640 with untreated serum (RPMI+s) (AID 1963881); conditions: Potency: viability; also: nearly all actives have a fitted effect of over 35% in size;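 as to Viability: series mostly up to about 46 µM; 100% = DMSO wells and 0% = empty wells without cells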
In short: as §1

[7] = Quantitative highthroughput screen to assess conditional lethalithy of SEM cells grown in Human Plasma-Like Medium with dialyzed fetal bovine serum (HPLM+ds) (AID 1963882); also: nearly all actives have a fitted effect of over 35% in size; as to Viability: series mostly up to about 46 µM
In short: as §1

[8] = Quantitative highthroughput screen to assess conditional lethalithy of SEM cells grown in RPMI1640 with unreated serum (RPMI+s) (AID 1963883); also: nearly all actives have a fitted effect of over 35% in size;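 as to Viability: 100% = DMSO wells and 0% = empty wells without cells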
In short: as §1

[9] = Cellular viability qHTS for adrenocortical cancer (ACC) cell line SW-13 (AID 1963989); conditions: SW-13 ACC cells viability, CellTiter-Glo, 48 h; activity (max response): active compounds read low; also: nearly all actives have a fitted effect of over 65% in size;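 as to activity (max response): cells grown in serum-free medium with ITS supplement; % is scaled to controls: 0 for no effect and ±100 for the full control effect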
In short: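 48 h treatment, SW-13 in ITS/DMEM serum-free; doses up to 46 uM; readout CellTiter-Glo luminescence; curve fit four-parameter logistic.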

[10] = Cellular viability qHTS for adrenocortical cancer (ACC) cell line NCI-H295R (AID 1963990); also: nearly all actives have a fitted effect of over 60% in size
In short: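 Compound titrations (up to 46 uM final) are applied to NCI-H295R cultures for 48 h at 37C. Viable cell number is estimated by CellTiter-Glo signal, normalised to DMSO and doxorubicin controls.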

[11] = Quantitative highthroughput screen to assess conditional lethalithy of SEM cells grown in RPMI1640 with dialyzed fetal bovine serum (RPMI+ds) (AID 1963884); also: nearly all actives have a fitted effect of over 35% in size;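 as to Viability: series mostly up to about 46 µM; 100% = DMSO control wells and 0% = empty wells without cells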
In short: as §1

[12] = Quantitative highthroughput screen to assess conditional lethalithy of NOMO1 cells grown in RPMI1640 with untreated serum (RPMI+s) (AID 1963876); also: nearly all actives have a fitted effect of over 35% in size;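 as to Viability: 100% = DMSO wells and 0% = empty wells without cells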
In short: as §1

[13] = Quantitative highthroughput screen to assess conditional lethalithy of P12 Ichikawa cells grown in Human Plasma-Like Medium with dialyzed fetal bovine serum (HPLM+ds) (AID 1963879); conditions: Potency: viability; also: nearly all actives have a fitted effect of over 35% in size; as to Viability: series mostly up to about 46 µM
In short: as §1
Potency is read from the fitted curve at half-maximal effect.

Row | Structure (SMILES) | Potency [1] | Potency [2] | Potency [3] | Potency [4] | Potency [5] | Potency [6] | Potency [7] | Potency [8] | activity (max response) [9] | Potency [10] | Potency [11] | Potency [9] | Potency [12] | Potency [13]
1 | CCCCNc1cc(C(=O)O)cc(S(N)(=O)=O)c1Oc1ccccc1 | inactive | inactive | inactive | inactive | inactive | inactive | inactive | inactive | 16.2% and -1.57% | inactive |  |  |  | 
2 | O=C(Nc1ccccc1-c1cn2c(CN3CCNCC3)csc2n1)c1cnc2ccccc2n1 | 9.2 µM (active) | 13 µM (active) | inactive | inactive |  |  | 18.7 µM (active) | 18.7 µM (active) |  | 7.08 µM (active) | 13.2 µM (active) | 3.55 µM (active) |  | 
3 | Clc1ccc(C(Cn2ccnc2)OCc2ccsc2Cl)c(Cl)c1 (stereo not given) | 8.33 µM (active) | 9.34 µM (active) |  |  |  |  |  |  |  | 31.6 µM (active) |  | 18.4 µM (active) | inactive | 
4 | NC1(C(=O)N[C@@H](CCO)c2ccc(Cl)cc2)CCN(c2ncnc3[nH]ccc23)CC1 | 0.461 µM (active) | 0.651 µM (active) |  |  |  |  |  | 3.32 µM (active) |  | 5.62 µM (active) | 2.64 µM (active) |  | 10.5 µM (active) | 
5 | CCCS(=O)(=O)Nc1ccc(F)c(C(=O)c2c[nH]c3ncc(-c4ccc(Cl)cc4)cc23)c1F | 14.8 µM (active) | 16.6 µM (active) | inactive | inactive | inactive | inactive | inactive | inactive |  |  | inactive |  |  | inactive
6 | Cc1cnc(NC(=O)Nc2cc(Br)c(C)cc2OC[C@@H]2CNCCO2)cn1 | 1.32 µM (active) | 1.18 µM (active) | 1.66 µM (active) | 1.18 µM (active) | 13.2 µM (active) |  | 0.526 µM (active) | 0.935 µM (active) |  | 2.51 µM (active) | 0.59 µM (active) |  |  | 
7 | COc1cc(C)c(Sc2cnc(NC(=O)c3ccc(CNC(C)C(C)(C)C)cc3)s2)cc1C(=O)N1CCN(C(C)=O)CC1 (stereo not given) | 2.63 µM (active) | 3.32 µM (active) | 20.9 µM (active) | 23.5 µM (active) |  |  | 4.18 µM (active) | 4.18 µM (active) |  |  | 3.32 µM (active) |  |  | 
8 | NC(=O)N1CCC(CC(=O)N2CCC([C@H]3c4ncc(Br)cc4CCc4cc(Cl)cc(Br)c43)CC2)CC1 | 5.9 µM (active) | 4.17 µM (active) | inactive |  |  |  |  |  |  |  |  |  |  | 
9 | C[C@]12C=CC(=O)C=C1CC[C@@H]1[C@@H]2C(=O)C[C@@]2(C)[C@H]1CC[C@]2(O)C(=O)CO | inactive | inactive | inactive | inactive | inactive | inactive | inactive | inactive | -14.6% and 1.01% | inactive | inactive |  |  | inactive
10 | CC(C)Nc1cc(-c2c[nH]c(C(=O)N[C@H](CO)c3cccc(Cl)c3)c2)c(Cl)cn1 | 2.91 µM (active) and 2.09 µM (active) | 1.64 µM (active) and 2.63 µM (active) |  |  |  |  | 20.9 µM (active) | 18.6 µM (active) |  | 8.91 µM (active) | 16.6 µM (active) |  | 14.8 µM (active) | 
11 | O[C@@H](COc1cccc2ncccc12)CN1CCN(C2c3ccccc3[C@@H]3[C@H](c4ccccc42)C3(F)F)CC1 (stereo not given in full) | 5.9 µM (active) and 9.2 µM (active) | 6.61 µM (active) and 9.2 µM (active) | inactive | inactive | inactive | inactive | inactive |  |  | 3.55 µM (active) | inactive | 20.6 µM (active) |  | inactive
12 | Cc1cnc(Nc2ccc(OCCN3CCCC3)cc2)nc1Nc1cccc(S(=O)(=O)NC(C)(C)C)c1 | 146 nM (active) and 186 nM (active) | 366 nM (active) and 417 nM (active) | inactive | inactive | inactive |  | 10.5 µM (active) | inactive |  | 10 µM (active) |  | 12.6 µM (active) |  | inactive
13 | CCn1nnc2c(N3CCOCC3)nc(-c3ccc(NC(=O)Nc4ccc(C(=O)N5CCN(C)CC5)cc4)cc3)nc21 | 20.6 nM (active) and 46.8 nM (active) | 29.1 nM (active) and 46.8 nM (active) |  |  |  |  |  |  |  | inactive |  |  | inactive | 
14 | CC(C)c1cc(C(=O)N2Cc3ccc(CN4CCN(C)CC4)cc3C2)c(O)cc1O | 0.0332 µM (active) | 41.1 nM (active) and 52.5 nM (active) | 0.662 µM (active) |  |  |  |  |  |  |  |  | 0.398 µM (active) |  | 
15 | c1nc2nc(Nc3ccc(N4CCOCC4)cc3)nc(NC3CCCCC3)c2[nH]1 | 224 nM (active) and 209 nM (active) | 317 nM (active) and 366 nM (active) |  | 14.8 µM (active) |  | 2.64 µM (active) |  | 2.35 µM (active) |  | 2.82 µM (active) | 2.35 µM (active) |  |  | 3.32 µM (active)
16 | COc1cc2ncnc(Nc3cccc(Cl)c3)c2cc1OC | 4.61 µM (active) and 5.17 µM (active) | 4.17 µM (active) and 6.51 µM (active) |  | 4.69 µM (active) |  |  | 0.332 µM (active) | 0.166 µM (active) |  |  | 0.372 µM (active) | 5.62 µM (active) |  | 4.69 µM (active)
17 | COc1cc2c(N3CCN(C(=O)Nc4ccc(OC(C)C)cc4)CC3)ncnc2cc1OCCCN1CCCCC1 | 231 nM (active) and 235 nM (active) | 366 nM (active) and 662 nM (active) | 8.33 µM (active) |  | 8.33 µM (active) |  |  | 0.469 µM (active) |  | inactive | 0.132 µM (active) |  |  | 
